Usually inhibition stands for the drop in the measured response relative to a control, in per cent.

Molecules are shown by their SMILES. The source made the active and inactive calls.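 Rule for the calls, unless noted: active = response below a set limit, under 55% cells CD8-positive and vesicle-bound, and CD8 cells' 90th-percentile brightness under 279; inactive = the rest.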

This is an account of results in PubChem BioAssay.

Assay [1] can be described thus: reduced mouse 2C T cell binding to pMHC/ICAM-1 vesicles – MLPCN validation set, flow cytometry, LFA-1/ICAM-1 modulator project, pilot screen (AID 2523).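 For vesicle binding response: mean PE anti-B7-1 fluorescence of CD8+ cells relative to row control; 100% = QL9-loaded vesicles with DMSO vehicle in the same plate row.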 To be noted: 2C mouse CD8+ T cells, at 7 µM, stronger effect = lower value; double positive events: measured here: CD8+/vesicle+ event percentage. (In flow cytometry, cells or beads pass a laser one at a time.)
For assay [2], the target named is Integrin beta-1 (Homo sapiens) + Integrin alpha-4 (Homo sapiens) (UniProt P13612+P05556). The experiment in a line: alpha4beta1 integrin LIBS antibody binding reduction – U937 cells, HUTS-21 mAb, flow cytometry, validation set, VLA-4 allosteric modulator project, pilot screen (AID 2674;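 active = inhibition above 50%, about 3 SD of the validation set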;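 note: antibody binding induced by the VLA-4 ligand LDV present at three times its Kd; 0% = LDV ligand with antibody and no compound and 100% = antibody without LDV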). The note with it: HUTS-21 LIBS mAb binding, at 6.7 µM, stronger effect = higher value, binding induced by LDV ligand.

A short description of assay [3]: calorie-restriction mimetic ROS inhibitors, yeast – validation compound set, pilot screen (AID 2706;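 active = superoxide response below 65% of plate, a cut near 3 SD across the whole screen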;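 note: yeast exposed to compound for one week at 30 degrees C before staining; 100% = mean of all compound wells on the same plate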). To be noted: S. cerevisiae aging, superoxide DHE fluorescence; at 10 µM, stronger effect = lower value.
In assay [4] the target is Beta-adrenergic receptor kinase 1 (Homo sapiens) (UniProt P25098). In words: GRK2 binders displacing RNA aptamer, biochemical, validation, human GRK2, bead flow cytometry (AID 488806;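 active = aptamer binding inhibition above 30%, about 3 SD of noise from non-fluorescent compounds; inactive = inhibition at or below 30%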). To be noted: bead-bound GRK2, FAM-aptamer displacement, at 10 µM, stronger effect = higher value.
The target in assay [5] is Beta-2 adrenergic receptor (Homo sapiens) (UniProt P07550). The experiment in a line: agonist-induced loss of surface beta2AR – cell-based, FAP fluorogen, flow cytometry, validation set, pilot screen (AID 504459;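 active = percent response above 42, roughly 3 SD of non-fluorescent test compounds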;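 note: agonist-driven loss of surface beta2AR via internalization measured by FAP dye flow cytometry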). The note with it: Am2.2-beta2AR cells, at 10 µM, stronger effect = higher value.
The target in assay [6] is AP-2 complex subunit beta (Homo sapiens) (UniProt P63010). In words: beta-arrestin/AP2 interaction blockers – biochemical, validation set, GST-AP2 beads, flow cytometry, pilot screen (AID 504541;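 active = inhibition above 54%, about 3 SD of non-fluorescent compounds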;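 note: AP2 carries R879A mutation and is captured from E. coli lysate; bead-bound FITC arrestin peptide fluorescence measuring arrestin peptide binding to AP2; 0% = DMSO wells and 100% = excess unlabeled arrestin peptide control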). The note with it: FITC arrestin peptide, at 10 µM, stronger effect = higher value, AP2 beta2 appendage fragment, R879A mutant.
Assay [7] can be described thus: cytosolic pH regulators acting via V-ATPase – S. cerevisiae, pHLuorin, HTS validation (AID 504600; in the data active = response above about 15%;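 note: plate controls were DMSO for no effect and reference compound for full effect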). To be noted: V-ATPase proton transport, at 10 µM, stronger effect = higher value.
The subject of assay [8] is anti-desmoglein-3 scFv antibody binding to human DSG3. The experiment in a line: blockers of pathogenic pemphigus antibody–desmoglein-3 binding – biochemical, validation compound set, bead-based, flow cytometry, pilot screen (AID 588368;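 active = binding below the plate cutoff, the plate median minus 3 SD, with a reading above zero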;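 note: signal is the median channel fluorescence of bead-bound GFP antibody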). The note with it: Protein G beads, DSG3-Fc, scFv-GFP binding, at 10 µM, stronger effect = lower value.
The nature of assay [9]: Nile Red efflux blockade in pump-expressing yeast – validation compound set, multiplex, phenotypic, pilot screen (AID 588506;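 active = efflux inhibition above 0.42, the validation set average plus 4 SD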;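 note: Nile Red retained in cells so higher fluorescence means more efflux inhibition; 0 = negative control wells and 1 = enniatin B 25 µM full block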). To be noted: S. cerevisiae pump-expressing triplex, Nile Red efflux flow cytometry; at 10 µM; stronger effect = higher value; the pumps come from Candida albicans.
Assay [10] concerns the target ATP-binding cassette sub-family B member 6 (Homo sapiens) (UniProt Q9NP58). The experiment in a line: blockers of ABCB6-driven porphyrin uptake – K562-ABCB6 cells, flow cytometry, validation set, pilot screen (AID 588550;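 active = inhibition above the screen-wide mean plus 3 SD, about 51%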;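 note: 0% = DMSO wells and 100% = benzethonium chloride 70 µM positive control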). To be noted: K562-ABCB6 porphyrin accumulation, 1 h, at 10 µM, stronger effect = higher value.
The nature of assay [11]: AML differentiation inducers, ER-HoxA9 marrow cells – cell-based, GFP/MAC1 double positive, flow cytometry, validation set, primary screen (AID 588685;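 active = differentiation response of at least 50%, scaled between solvent and reference control, from cells with both markers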;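 note: compound exposure lasts four days before antibody staining and flow analysis; 0% = DMSO wells and 100% = 5 µM fulvestrant positive control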). To be noted: stronger effect = higher value, normalized: vehicle 0, fulvestrant 100.

Sequence of Beta-2 adrenergic receptor (Homo sapiens) (P07550 whole entry, looked up): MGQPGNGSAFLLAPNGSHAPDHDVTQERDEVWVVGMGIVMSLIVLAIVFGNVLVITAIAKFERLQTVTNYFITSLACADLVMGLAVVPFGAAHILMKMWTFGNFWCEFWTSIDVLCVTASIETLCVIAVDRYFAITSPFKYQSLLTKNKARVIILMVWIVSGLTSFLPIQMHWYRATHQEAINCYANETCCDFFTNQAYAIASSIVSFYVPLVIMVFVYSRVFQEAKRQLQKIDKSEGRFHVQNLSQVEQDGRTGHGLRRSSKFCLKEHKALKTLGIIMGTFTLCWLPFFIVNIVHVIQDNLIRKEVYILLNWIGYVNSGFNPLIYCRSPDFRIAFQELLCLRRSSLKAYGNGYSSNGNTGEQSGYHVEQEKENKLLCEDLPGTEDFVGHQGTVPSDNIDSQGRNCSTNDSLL
Sequence of Beta-adrenergic receptor kinase 1 (Homo sapiens) (P25098 whole entry, looked up): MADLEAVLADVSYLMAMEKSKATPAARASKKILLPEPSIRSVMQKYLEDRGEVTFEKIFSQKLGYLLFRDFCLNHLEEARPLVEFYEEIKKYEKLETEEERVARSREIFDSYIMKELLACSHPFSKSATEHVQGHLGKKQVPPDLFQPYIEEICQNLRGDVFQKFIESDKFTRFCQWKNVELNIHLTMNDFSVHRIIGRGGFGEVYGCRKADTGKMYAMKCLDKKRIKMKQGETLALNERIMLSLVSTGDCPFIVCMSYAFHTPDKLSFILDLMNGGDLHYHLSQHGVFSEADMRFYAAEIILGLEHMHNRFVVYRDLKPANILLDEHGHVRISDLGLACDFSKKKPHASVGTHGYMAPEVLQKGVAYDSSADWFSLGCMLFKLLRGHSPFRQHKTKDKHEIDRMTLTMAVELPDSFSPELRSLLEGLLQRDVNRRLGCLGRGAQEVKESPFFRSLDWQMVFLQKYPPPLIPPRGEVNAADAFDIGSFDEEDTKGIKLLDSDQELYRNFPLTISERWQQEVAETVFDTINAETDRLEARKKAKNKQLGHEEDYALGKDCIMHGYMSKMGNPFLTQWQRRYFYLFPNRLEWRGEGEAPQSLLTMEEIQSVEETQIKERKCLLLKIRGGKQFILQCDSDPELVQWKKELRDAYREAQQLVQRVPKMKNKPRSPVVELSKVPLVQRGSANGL
Sequence of AP-2 complex subunit beta (Homo sapiens) (P63010 whole entry, looked up, the tested form may be a part, one chain of several): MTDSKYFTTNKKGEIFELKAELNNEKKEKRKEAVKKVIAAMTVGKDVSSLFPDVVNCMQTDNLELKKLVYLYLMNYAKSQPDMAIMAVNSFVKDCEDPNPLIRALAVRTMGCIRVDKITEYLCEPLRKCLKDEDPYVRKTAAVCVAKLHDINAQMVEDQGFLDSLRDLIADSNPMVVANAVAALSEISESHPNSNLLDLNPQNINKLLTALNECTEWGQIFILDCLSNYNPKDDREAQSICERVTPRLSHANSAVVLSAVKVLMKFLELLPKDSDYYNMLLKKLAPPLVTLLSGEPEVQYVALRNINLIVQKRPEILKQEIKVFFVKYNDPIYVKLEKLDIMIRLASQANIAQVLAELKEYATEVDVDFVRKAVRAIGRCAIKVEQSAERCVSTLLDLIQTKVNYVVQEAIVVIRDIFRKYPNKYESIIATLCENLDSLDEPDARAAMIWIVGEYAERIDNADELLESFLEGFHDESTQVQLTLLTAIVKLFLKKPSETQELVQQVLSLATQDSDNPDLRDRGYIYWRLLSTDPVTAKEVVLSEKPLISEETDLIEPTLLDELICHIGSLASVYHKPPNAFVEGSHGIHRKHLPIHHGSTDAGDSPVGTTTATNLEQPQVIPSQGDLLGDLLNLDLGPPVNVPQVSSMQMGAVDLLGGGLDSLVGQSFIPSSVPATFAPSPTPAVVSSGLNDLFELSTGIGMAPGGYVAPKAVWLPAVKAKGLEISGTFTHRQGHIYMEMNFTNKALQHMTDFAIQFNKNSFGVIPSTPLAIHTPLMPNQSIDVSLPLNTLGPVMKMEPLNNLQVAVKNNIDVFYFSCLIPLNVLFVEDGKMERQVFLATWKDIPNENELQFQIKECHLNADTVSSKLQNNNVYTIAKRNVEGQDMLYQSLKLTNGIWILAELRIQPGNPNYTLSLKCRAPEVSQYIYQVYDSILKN
Sequence of ATP-binding cassette sub-family B member 6 (Homo sapiens) (Q9NP58 whole entry, looked up): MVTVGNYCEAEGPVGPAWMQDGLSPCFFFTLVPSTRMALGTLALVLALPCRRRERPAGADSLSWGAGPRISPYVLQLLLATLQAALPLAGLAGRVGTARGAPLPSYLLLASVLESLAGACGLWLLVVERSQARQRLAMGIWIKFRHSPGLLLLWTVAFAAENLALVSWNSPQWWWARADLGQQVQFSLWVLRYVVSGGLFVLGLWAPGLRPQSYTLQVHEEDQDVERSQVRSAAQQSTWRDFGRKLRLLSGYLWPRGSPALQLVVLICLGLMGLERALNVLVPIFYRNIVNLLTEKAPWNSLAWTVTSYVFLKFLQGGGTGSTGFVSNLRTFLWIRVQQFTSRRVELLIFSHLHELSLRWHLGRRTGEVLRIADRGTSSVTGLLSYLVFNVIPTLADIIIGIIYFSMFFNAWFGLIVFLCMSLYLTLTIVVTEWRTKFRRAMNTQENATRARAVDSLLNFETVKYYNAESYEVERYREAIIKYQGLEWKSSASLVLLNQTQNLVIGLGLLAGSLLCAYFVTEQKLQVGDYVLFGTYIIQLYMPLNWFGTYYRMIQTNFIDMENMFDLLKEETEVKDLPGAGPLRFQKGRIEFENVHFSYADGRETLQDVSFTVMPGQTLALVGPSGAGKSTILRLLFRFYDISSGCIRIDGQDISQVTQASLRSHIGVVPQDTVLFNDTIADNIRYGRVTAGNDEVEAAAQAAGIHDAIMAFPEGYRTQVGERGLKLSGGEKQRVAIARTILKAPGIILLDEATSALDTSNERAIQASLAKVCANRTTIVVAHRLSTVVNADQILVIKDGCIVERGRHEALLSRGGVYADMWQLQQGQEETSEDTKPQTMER
Sequence of Integrin beta-1 (Homo sapiens) + Integrin alpha-4 (Homo sapiens) (P05556 whole entry, looked up): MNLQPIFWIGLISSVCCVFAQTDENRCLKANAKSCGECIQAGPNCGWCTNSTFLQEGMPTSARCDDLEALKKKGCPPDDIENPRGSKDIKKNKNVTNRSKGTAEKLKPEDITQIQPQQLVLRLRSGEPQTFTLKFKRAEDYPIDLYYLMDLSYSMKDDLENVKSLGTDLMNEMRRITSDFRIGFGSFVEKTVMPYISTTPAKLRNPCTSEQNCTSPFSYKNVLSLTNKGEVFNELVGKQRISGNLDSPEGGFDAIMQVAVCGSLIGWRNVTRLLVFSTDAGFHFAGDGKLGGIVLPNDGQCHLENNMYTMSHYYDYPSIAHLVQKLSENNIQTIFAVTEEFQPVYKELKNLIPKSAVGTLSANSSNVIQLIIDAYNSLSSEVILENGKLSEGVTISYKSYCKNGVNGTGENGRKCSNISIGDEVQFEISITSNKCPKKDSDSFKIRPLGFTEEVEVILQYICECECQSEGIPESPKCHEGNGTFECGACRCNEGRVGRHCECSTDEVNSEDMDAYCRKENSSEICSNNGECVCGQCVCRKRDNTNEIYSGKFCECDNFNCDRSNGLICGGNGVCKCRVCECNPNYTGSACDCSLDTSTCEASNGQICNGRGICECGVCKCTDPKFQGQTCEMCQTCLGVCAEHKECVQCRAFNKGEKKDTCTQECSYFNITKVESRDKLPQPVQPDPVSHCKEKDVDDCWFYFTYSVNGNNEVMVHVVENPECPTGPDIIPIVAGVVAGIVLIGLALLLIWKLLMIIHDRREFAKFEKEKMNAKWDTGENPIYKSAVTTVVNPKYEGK
Sequence of Integrin beta-1 (Homo sapiens) + Integrin alpha-4 (Homo sapiens) (P13612 whole entry, looked up): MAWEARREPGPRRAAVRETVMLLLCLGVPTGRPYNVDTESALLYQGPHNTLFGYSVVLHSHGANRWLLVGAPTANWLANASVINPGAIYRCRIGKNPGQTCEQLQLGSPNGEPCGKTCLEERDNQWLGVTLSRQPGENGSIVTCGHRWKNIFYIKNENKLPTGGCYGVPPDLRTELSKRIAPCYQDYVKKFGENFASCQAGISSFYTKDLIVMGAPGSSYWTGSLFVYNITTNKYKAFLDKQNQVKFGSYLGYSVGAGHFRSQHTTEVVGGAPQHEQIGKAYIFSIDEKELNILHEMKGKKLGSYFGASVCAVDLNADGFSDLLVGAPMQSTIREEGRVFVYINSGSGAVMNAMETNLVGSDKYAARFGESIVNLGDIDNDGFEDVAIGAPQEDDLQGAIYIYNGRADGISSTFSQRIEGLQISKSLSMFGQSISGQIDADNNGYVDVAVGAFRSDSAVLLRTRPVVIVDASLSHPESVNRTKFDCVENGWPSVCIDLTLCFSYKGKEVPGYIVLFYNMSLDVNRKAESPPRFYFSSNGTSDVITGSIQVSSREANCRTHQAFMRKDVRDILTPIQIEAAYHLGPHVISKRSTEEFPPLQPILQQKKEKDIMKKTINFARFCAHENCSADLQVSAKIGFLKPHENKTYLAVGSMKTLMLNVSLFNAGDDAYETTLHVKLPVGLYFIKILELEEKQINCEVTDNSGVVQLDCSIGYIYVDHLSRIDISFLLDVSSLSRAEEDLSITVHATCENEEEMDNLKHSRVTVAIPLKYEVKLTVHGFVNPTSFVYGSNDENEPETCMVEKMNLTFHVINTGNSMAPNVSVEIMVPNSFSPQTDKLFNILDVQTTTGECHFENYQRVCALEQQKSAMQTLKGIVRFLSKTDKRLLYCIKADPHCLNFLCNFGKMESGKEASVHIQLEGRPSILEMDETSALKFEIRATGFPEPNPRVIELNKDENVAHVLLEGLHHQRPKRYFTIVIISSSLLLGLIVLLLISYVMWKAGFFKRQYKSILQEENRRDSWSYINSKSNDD

Consider `CCc1cccc2c1NC1(CCCC1)CC2C` (stereo unspecified), for which the double positive events in assay [1] was determined as 58.5%. The vesicle binding response in [1] is 185% (inactive). Moreover, the figures for the inhibition in assay [2], in [6] and in [10] were -16.8% (inactive), -1.05% (inactive) and -41% (inactive), respectively. Also, the superoxide response (% of plate) in assay [3] was 96.3% (inactive). Further, the aptamer binding inhibition in assay [4] was 4% (inactive). The response in assay [5] is 45.9% (active); in [7], 1.08% (inactive). The binding (% of control) in assay [8] was 97.6% (inactive). Besides, the efflux inhibition (fraction of control) in assay [9] was -0.06 (inactive). In addition, the differentiation response in [11] was 10.4% (inactive).

Consider `O=C(/C=C/c1ccco1)NCc1ccc2c(c1)OCO2`, for which the double positive events in [1] came out at 63%. Moreover, the vesicle binding response in assay [1] was 260% (inactive). Also, the inhibition was -3.16% (inactive) in assay [2], -3% (inactive) in assay [6] and 8% (inactive) in [10]. The superoxide response (% of plate) in assay [3] is 101% (inactive). For the same molecule, in assay [4], the aptamer binding inhibition is 0% (inactive). Moreover, the response in [5] was -2.38% (inactive); in assay [7], 1.08% (inactive). Besides, in assay [8], the binding (% of control) is 94.7% (inactive). In addition, the efflux inhibition (fraction of control) in assay [9] is 0.19 (inactive). Besides, in assay [11], the differentiation response is -10.4% (inactive).

`Cc1csc(CCc2nc(C)cs2)n1` had a double positive events in assay [1] of 55.3%. Also, in [1], the vesicle binding response is 130% (inactive). The inhibition was 2.93% (inactive) in [2], -2.65% (inactive) in assay [6] and 17% (inactive) in assay [10]. Also, the superoxide response (% of plate) in assay [3] is 108% (inactive). In assay [4], the aptamer binding inhibition was 1% (inactive). The response in [5] was -2.9% (inactive); in assay [7], 0.13% (inactive). The binding (% of control) in [8] was 102% (inactive). Also, the efflux inhibition (fraction of control) in assay [9] is 0.01 (inactive). In assay [11], the differentiation response is -4.57% (inactive).

For `COC(=O)c1cc(C(=O)NCCC(C)C)cc([N+](=O)[O-])c1`, in assay [1], the double positive events is 57.8%. Moreover, the vesicle binding response in assay [1] was 229% (inactive). The values for the inhibition in [2], in [6] and in [10] were 2.3% (inactive), -12% (inactive) and 3% (inactive), respectively. In assay [3], the superoxide response (% of plate) was 112% (inactive). Further, the aptamer binding inhibition in [4] was 4% (inactive). Further, the response in assay [5] was 7.63% (inactive); in assay [7] it was 2.1% (inactive). Moreover, the binding (% of control) in assay [8] was 94.5% (inactive). Moreover, in [9], the efflux inhibition (fraction of control) is -0.13 (inactive). In assay [11], the differentiation response is -15.2% (inactive).

In assay [1], `COc1ccc(C(=O)C2CCCCC2=O)cc1` (stereo unspecified) registered a double positive events of 67.8%. Also, in assay [1], the vesicle binding response was 193% (inactive). Besides, the results for the inhibition in [2], in assay [6] and in assay [10] were 9.1% (inactive), 2.47% (inactive) and 16% (inactive), respectively. Further, the superoxide response (% of plate) in [3] is 100% (inactive). In addition, the aptamer binding inhibition in assay [4] was 0% (inactive). In addition, the response was 15.9% (inactive) in assay [5] and -6% (inactive) in [7]. Besides, the binding (% of control) in assay [8] is 101% (inactive). Moreover, the efflux inhibition (fraction of control) in assay [9] was 0.04 (inactive). In addition, the differentiation response in assay [11] was -7.94% (inactive).

In assay [1], `O=C(NCCc1nc2ccccc2[nH]1)c1cccc(Br)c1` had a double positive events of 72.8%. Further, the vesicle binding response in assay [1] is 224% (inactive). Moreover, the inhibition is 11.9% (inactive) in assay [2], -1.76% (inactive) in [6] and 5% (inactive) in assay [10]. The superoxide response (% of plate) in [3] was 92.6% (inactive). For the same molecule, the aptamer binding inhibition in [4] is 4% (inactive). In addition, the response in assay [5] is -6.54% (inactive); in assay [7] it was 3.78% (inactive). Besides, the binding (% of control) in assay [8] was 97.8% (inactive). Also, the efflux inhibition (fraction of control) in [9] is -0.1 (inactive). In assay [11], the differentiation response was 0.8% (inactive).

In [1], `Cc1nc2ccccc2c(=O)n1N` had a double positive events of 64.8%. Moreover, the vesicle binding response in assay [1] is 160% (inactive). The figures for the inhibition in assay [2], in assay [6] and in assay [10] were 5.03% (inactive), -8.13% (inactive) and 6% (inactive), respectively. The superoxide response (% of plate) in [3] was 95.7% (inactive). For the same molecule, the aptamer binding inhibition in [4] was -1% (inactive). The response in [5] is -0.52% (inactive); in assay [7] it was -5.43% (inactive). Besides, the binding (% of control) in assay [8] was 106% (inactive). The efflux inhibition (fraction of control) in assay [9] was 0.15 (inactive). For the same molecule, the differentiation response in [11] is 58.4% (active).

`COc1cc(C(=O)OCCCN(C)C)cc(OC)c1OC` displayed a double positive events in assay [1] of 60.1%. Further, in [1], the vesicle binding response is 180% (inactive). The figures for the inhibition in assay [2], in assay [6] and in assay [10] were 21.9% (inactive), 4.79% (inactive) and -1% (inactive), respectively. Moreover, in [3], the superoxide response (% of plate) was 93.6% (inactive). Also, the aptamer binding inhibition in assay [4] was -2% (inactive). Further, the response was -28.8% (inactive) in assay [5] and 1.07% (inactive) in [7]. In addition, the binding (% of control) in assay [8] is 108% (inactive). Further, the efflux inhibition (fraction of control) in assay [9] is -0.09 (inactive). In assay [11], the differentiation response was -4.99% (inactive).

On to `O=C(c1ccccc1F)c1cc2c(cc1[N+](=O)[O-])OCCO2`, for which the double positive events in [1] worked out at 63%. The vesicle binding response in assay [1] is 163% (inactive). Also, the figures for the inhibition in [2], in assay [6] and in [10] were 15% (inactive), -6.21% (inactive) and 7% (inactive), respectively. Also, the superoxide response (% of plate) in assay [3] was 107% (inactive). In assay [4], the aptamer binding inhibition was 3% (inactive). Also, the response in assay [5] is 24.6% (inactive); in assay [7], 1.51% (inactive). The binding (% of control) in assay [8] was 105% (inactive). In assay [9], the efflux inhibition (fraction of control) was -0.19 (inactive). Also, the differentiation response in [11] was -1.65% (inactive).

With `CCN(CC)CCNC(=O)c1cc(S(C)(=O)=O)ccc1OC`, the double positive events in [1] is 58.8%. Besides, in assay [1], the vesicle binding response is 219% (inactive). The inhibition in [2] was -1.79% (inactive); in [6] it was -1.05% (inactive); in [10], 5% (inactive). Besides, the superoxide response (% of plate) in assay [3] was 88.3% (inactive). For the same molecule, in assay [4], the aptamer binding inhibition is 4% (inactive). The response is 4.46% (inactive) in assay [5] and 4.62% (inactive) in [7]. Also, in assay [8], the binding (% of control) was 101% (inactive). Moreover, the efflux inhibition (fraction of control) in assay [9] was -0.28 (inactive). Besides, the differentiation response in [11] was -5.6% (inactive).

`COc1ccc(NC(=S)NCCc2c[nH]c3ccccc23)cc1` came in with a double positive events in assay [1] of 69.3%. Further, the vesicle binding response in assay [1] was 445% (inactive). For the same molecule, the inhibition in assay [2] is -1.97% (inactive); in [6], -10.2% (inactive); in assay [10] it was 8% (inactive). In addition, the superoxide response (% of plate) in assay [3] is 111% (inactive). Also, the aptamer binding inhibition in assay [4] was 1% (inactive). Moreover, the response in assay [5] was -13.3% (inactive); in [7], -1.54% (inactive). For the same molecule, in assay [8], the binding (% of control) was 108% (inactive). The efflux inhibition (fraction of control) in assay [9] is 0 (inactive). In assay [11], the differentiation response was -6.96% (inactive).

In turn, `CCCCC[C@H](O)/C=C/[C@@H]1[C@@H](C/C=C\CCCC(=O)O)[C@H]2CO[C@@H]1C2` returned a double positive events in [1] of 59%. The vesicle binding response in assay [1] is 192% (inactive). Besides, the inhibition in assay [2] is -8.78% (inactive); in assay [6] it was 1.57% (inactive); in assay [10] it was -1% (inactive). Also, in [3], the superoxide response (% of plate) was 110% (inactive). The aptamer binding inhibition in assay [4] was -1% (inactive). The response is -18.1% (inactive) in [5] and -0.38% (inactive) in assay [7]. In addition, the binding (% of control) in assay [8] is 101% (inactive). Moreover, the efflux inhibition (fraction of control) in assay [9] is 0.08 (inactive). Further, the differentiation response in assay [11] is -10.9% (inactive).

For `COc1cc2ccc(=O)oc2c(O)c1OCC=C(C)C`, the double positive events in [1] is 63.7%. In assay [1], the vesicle binding response was 190% (inactive). Also, the inhibition in [2] was -12.9% (inactive); in assay [6], -0.67% (inactive); in [10] it was 10% (inactive). In addition, the superoxide response (% of plate) in assay [3] was 102% (inactive). In addition, the aptamer binding inhibition in assay [4] is -1% (inactive). Besides, the response in [5] was -9.13% (inactive); in [7], -0.32% (inactive). Further, the binding (% of control) in assay [8] was 98.2% (inactive). Besides, the efflux inhibition (fraction of control) in assay [9] is 0.05 (inactive). The differentiation response in assay [11] was 7.09% (inactive).
